This assay can be described thus: chemical genetic growth profiling, strain panel (AID 1159580).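 Also: tested at 20 µM; growth read once vehicle control cultures reached saturation at 30 °C; 1 = growth at the plate median or of vehicle wells; lower values mean less growth of the strain.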 The settings on record: growth OD.
[1] abbreviates: S. cerevisiae deletion strains, locus YAL013W, strain DEP1, hits give low values.
[2] abbreviates: S. cerevisiae deletion strains, locus YBR229C, strain ROT2, hits give low values.
Setting [3] is: S. cerevisiae deletion strains, locus YDL101C, strain DUN1, hits give low values.
The mark [4] stands for this setting: S. cerevisiae deletion strains, locus YDL134C, strain PPH21, hits give low values.
Setting [5] is: S. cerevisiae deletion strains, locus YDR150W, strain NUM1, hits give low values.
[6] abbreviates: S. cerevisiae deletion strains, locus YEL061C, strain CIN8, hits give low values.
The mark [7] stands for this setting: S. cerevisiae deletion strains, locus YGR078C, strain PAC10, hits give low values.
Where [8] appears, read: S. cerevisiae deletion strains, locus YHR030C, strain SLT2, hits give low values.
The mark [9] stands for this setting: S. cerevisiae deletion strains, locus YHR087W, strain rtc3, hits give low values.
Where [10] appears, read: S. cerevisiae deletion strains, locus YJR043C, strain POL32, hits give low values.
The mark [11] stands for this setting: S. cerevisiae deletion strains, locus YJR075W, strain HOC1, hits give low values.
Setting [12] is: S. cerevisiae deletion strains, locus YLR039C, strain RIC1, hits give low values.
[13] abbreviates: S. cerevisiae deletion strains, locus YLR058C, strain SHM2 (second series), hits give low values.
The mark [14] stands for this setting: S. cerevisiae deletion strains, locus YLR085C, strain ARP6, hits give low values.
The mark [15] stands for this setting: S. cerevisiae deletion strains, locus YLR262C, strain YPT6, hits give low values.
[16] abbreviates: S. cerevisiae deletion strains, locus YML094W, strain GIM5, hits give low values.
The mark [17] stands for this setting: S. cerevisiae deletion strains, locus YMR219W, strain ESC1, hits give low values.
Where [18] appears, read: S. cerevisiae deletion strains, locus YMR263W, strain SAP30, hits give low values.
The mark [19] stands for this setting: S. cerevisiae deletion strains, locus YNL128W, strain TEP1, hits give low values.
Where [20] appears, read: S. cerevisiae deletion strains, locus YNL153C, strain GIM3, hits give low values.
The mark [21] stands for this setting: S. cerevisiae deletion strains, locus YNL298W, strain CLA4 (second series), hits give low values.
Setting [22] is: S. cerevisiae deletion strains, locus YNL322C, strain KRE1, hits give low values.
[23] abbreviates: S. cerevisiae deletion strains, locus YNR030W, strain Alg12, hits give low values.
[24] abbreviates: S. cerevisiae deletion strains, locus YPL055C, strain LGE1, hits give low values.
Where [25] appears, read: S. cerevisiae deletion strains, locus YPL241C, strain CIN2, hits give low values.
[26] abbreviates: S. cerevisiae deletion strains, locus YPR135W, strain CTF4, hits give low values.
Where [27] appears, read: S. cerevisiae deletion strains, locus YMR307W, strain GAS1, hits give low values.

Screen size: about 5,500 compounds; about 2,000 (36%) were called active. Not shown: some 18% with an inconclusive outcome. The list shows a part of the results. Values without a mark were called inactive. Rule as the data show it: active = normalized growth mostly below about 0.91 (no sharp cut-off); inconclusive = no clear call, values can overlap the other calls; inactive = mostly above about 0.92.

Regarding `COc1ccc(N=Cc2ccccc2O)cc1`, the normalized growth by setting is: under setting [1], 0.993; under setting [2], 0.99; under setting [3], 0.991; under setting [4], 1.01; under setting [5], 0.952; under setting [6], 0.991. Moreover, the normalized growth under setting [7] is 0.995; the normalized growth under setting [8] was 0.879; the normalized growth under setting [9] is 0.969; the normalized growth under setting [10] was 0.956; the normalized growth under setting [11] is 0.967; the normalized growth under setting [12] is 0.841. Besides, the normalized growth is 0.988 under setting [13]; 0.999 under setting [14]; 0.813 (active) under setting [15]; 0.978 under setting [16]; 0.976 under setting [17]; 0.963 under setting [18]. The normalized growth is 0.986 under setting [19]; 1.01 under setting [20]; 0.975 under setting [21]; 0.985 under setting [22]; 0.973 under setting [23]; 0.819 (S. cerevisiae deletion strains, locus YOL006C, strain TOP1, hits give low values). For the same compound, the normalized growth was 0.912 under setting [24]; 0.977 under setting [25]; 0.86 under setting [26]; 0.977 (S. cerevisiae strains, strain wild type, hits give low values).
Turning to `COc1ccc(C=Nc2ccc(O)cc2)cc1`, the normalized growth is, setting by setting: under setting [1], 0.999; under setting [2], 1.01; (S. cerevisiae deletion strains, locus YCL061C, strain MRC1, hits give low values) 0.979; under setting [3], 1.03; under setting [4], 1.03; under setting [5], 0.975. The normalized growth is, setting by setting: under setting [6], 1.05; under setting [7], 0.996; under setting [8], 1.04; under setting [9], 0.998; under setting [10], 0.99; under setting [11], 1.04. For the same compound, the normalized growth runs as follows: (S. cerevisiae deletion strains, locus YKL190W, strain CNB1, hits give low values) 1.02; under setting [12], 0.936; under setting [13], 1.02; under setting [14], 1.03; under setting [15], 0.931; under setting [16], 1.01. Also, the normalized growth was 0.996 under setting [17]; 1.02 under setting [18]; 1.15 under setting [27]; 1.02 under setting [19]; 1.01 under setting [20]; 1.04 under setting [21]. Further, the normalized growth by setting is: under setting [22], 0.994; under setting [23], 1.01; under setting [24], 1.04; under setting [25], 0.987; under setting [26], 0.995.
For the compound `CCCN(CCC)CCc1c[nH]c2ccc(C(N)=O)cc12`, the normalized growth is 1.07 (S. cerevisiae deletion strains, locus YAL040C, strain CLN3, hits give low values); 0.996 (S. cerevisiae deletion strains, locus YCL061C, strain MRC1 (second series), hits give low values); 0.981 (S. cerevisiae deletion strains, locus YDR363W, strain ESC2, hits give low values); 0.991 (S. cerevisiae deletion strains, locus YER002W, strain NOP16, hits give low values); 0.988 under setting [18]; 1 under setting [27]. For the same compound, the normalized growth reads like this: (S. cerevisiae deletion strains, locus YNL175C, strain NOP13, hits give low values) 1.05; (S. cerevisiae deletion strains, locus YNL197C, strain WHI3, hits give low values) 1.02; (S. cerevisiae deletion strains, locus YNL224C, strain SQS1, hits give low values) 0.994; under setting [22], 0.95; (S. cerevisiae deletion strains, locus YOR083W, strain WHI5 (second series), hits give low values) 1.01; under setting [25], 0.988.

Source of the values: PubChem BioAssay AID1159580 (chemical genetic matrix, 2015).
